Data on 19 molecules can be found in PubChem BioAssay (NCI).

Assay [1] can be described thus: NCI Yeast Anticancer Drug Screen. Data for the rad50 strain (AID 155).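 Further: 0% = growth of vehicle-only cultures of the same strain.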 To be noted: S. cerevisiae rad50 strain growth inhibition; at 50.0 µM; active compounds read high. In short, it runs like this:
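Growth of the mutant yeast was measured after compound exposure and referenced to vehicle-treated cultures.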

Assay [2] is described as follows: NCI Yeast Anticancer Drug Screen. Data for the mec2-1 strain (AID 157). To be noted: S. cerevisiae mec2-1 strain, at 50.0 µM, active compounds read high. The procedure, abridged:
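Using mec2-1 yeast: add compound, measure growth, express inhibition versus vehicle-treated cultures.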

Assay [3] is described as follows: NCI Yeast Anticancer Drug Screen. Data for the sgs1 mgt1 strain (AID 161).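 Further: 0% = growth of cultures given vehicle only.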 To be noted: S. cerevisiae sgs1 mgt1 strain, at 50.0 µM, active compounds read high. The procedure, abridged: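 This yeast growth screen uses a strain with defined DNA-repair lesions; compound-treated growth is compared with vehicle-treated growth.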
Assay [4] is described as follows: NCI Yeast Anticancer Drug Screen. Data for the cln2 rad14 strain (AID 165).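 Further: 0% = growth equal to vehicle treated cultures.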 To be noted: S. cerevisiae cln2 rad14 strain, at 50.0 µM, active compounds read high. The procedure, abridged:
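Yeast strain cln2 rad14, bearing defects in cell cycle control and DNA repair, serves as the test system; values reflect growth inhibition compared with vehicle.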

Assay [5] in a line: NCI Yeast Anticancer Drug Screen. Data for the bub3 strain (AID 167). To be noted: S. cerevisiae bub3 mutant strain, at 50.0 µM, active compounds read high. The procedure, abridged:
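Whole-cell yeast assay. The mutant strain was incubated with compounds, and growth inhibition was determined by comparison with vehicle-treated cells.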

Assay [6] in a line: NCI Yeast Anticancer Drug Screen. Data for the mlh1 rad18 strain (AID 175). To be noted: S. cerevisiae mlh1 rad18 strain growth inhibition; at 50.0 µM; active compounds read high. In short, it runs like this: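 Steps: expose repair-defective yeast to compound; measure growth; express inhibition against vehicle-treated controls.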

Compounds without any hit were thinned out: in the full panel of roughly 79,000, 15% have a hit. Unmarked numbers belong to inactive results. Calls of active or inactive are those of the source. No stated cut-off is given here; in the data, active means growth inhibition above about 70%; inactive means the rest.

Take `CC(=O)O[C@H]1CC[C@@]2(C)[C@H](CC[C@@H]3[C@@H]2CC[C@]2(C)[C@@H](c4ccc(=O)oc4)C[C@H]4O[C@]342)C1`: the growth inhibition is 53% in assay [1]; 7.05% in assay [2]; 29.5% in assay [3]; 13.9% in assay [4]; 8.45% in assay [5]; 17.4% in assay [6].

For the molecule `CCCCCCNP(=O)(OCC)OCC`, the growth inhibition in assay [1] is -6%; in assay [2], -36.9%; in assay [3], 5.3%; in assay [4], 6.8%; in assay [5], -41.8%; in assay [6], 12.3%.

As for `NC1CC2NC3CCCCC3NC2CC1N` (centres undefined), the growth inhibition in assay [1] was 14.8%; in assay [2] it was 6.25%; in assay [3] it was -0.6%; in assay [4], 19.5%; in assay [5] it was -22.4%; in assay [6], 6.55%.

Take `C=C(Br)C[N+]12CN3CN(CN(C3)C1)C2`: the growth inhibition was -2% in assay [1]; -6.55% in assay [2]; 2.15% in assay [3]; -6.95% in assay [4]; 2.7% in assay [5]; -17.2% in assay [6].

With `O=C1OC[C@@H]2Cc3c([nH]c4ccccc34)[C@@H](c3cc(O)c(O)c(O)c3)N12`, the growth inhibition in assay [1] was 12.1%; in assay [2], -1.2%; in assay [3], 20.8%; in assay [4] it was 7.4%; in assay [5], 10.7%; in assay [6] it was -51.6%.

For `O=C(Nc1cc(S(=O)(=O)O)cc2cc(S(=O)(=O)O)c(N=Nc3ccc([As](=O)(O)O)cc3)c(O)c12)c1ccc([N+](=O)[O-])cc1`, the growth inhibition in assay [1] is 12.7%; in assay [2] it was 1.7%; in assay [3] it was -7.45%; in assay [4] it was -9.1%; in assay [5], -3.4%; in assay [6], 6.55%.

Regarding `CC1(Cl)C(=O)NC(=O)NC1O` (centres undefined), the growth inhibition in assay [1] is 4.45%; in assay [2], 2.5%; in assay [3], 12.2%; in assay [4], 20.4%; in assay [5], 0.1%; in assay [6] it was 19.1%.

In the case of `CCOC(=O)C[S][Sn]([Cl])([Cl])[S]CC(=O)OCC`, the growth inhibition is 0.6% in assay [1]; -1.15% in assay [2]; -3.65% in assay [3]; -32% in assay [4]; -5.2% in assay [5]; -18.1% in assay [6].

As for `[C-]#[O+].[C-]#[O+].[C-]#[O+].[Mo].c1ccc(P(CC[PH+](CC[PH+](CC[PH+](c2ccccc2)c2ccccc2)c2ccccc2)c2ccccc2)c2ccccc2)cc1` (centres undefined), the growth inhibition in assay [1] is 30.8%; in assay [2] it was 27.5%; in assay [3], 43.4%; in assay [4] it was 37.7%; in assay [5] it was 32.5%; in assay [6], 44.1%.

Regarding `CC1=C2[C@H]3OC(=O)[C@@H](C)[C@@H]3CC[C@@]2(C)C=CC1=O`, the growth inhibition in assay [1] was 20.6%; in assay [2] it was 5.9%; in assay [3], 1.15%; in assay [4] it was 15.2%; in assay [5] it was 2.25%; in assay [6] it was 12.6%.

With `Oc1ccccc1C=NCCN=Cc1ccccc1O.[Fe]`, the growth inhibition in assay [1] is 11.8%; in assay [2], 22.2%; in assay [3], 5.35%; in assay [4], 6.25%; in assay [5] it was 46%; in assay [6] it was 13.6%.

In the case of `O=C(CCN1CC=C(c2ccccc2)CC1)c1ccc(F)cc1`, the growth inhibition was 76.5% (active) in assay [1]; 51.5% in assay [2]; 88.6% (active) in assay [3]; 67.5% in assay [4]; 64.2% in assay [5]; 92.3% (active) in assay [6].

`FC(F)(F)c1cccc(NC2=NCCS2)c1`: the growth inhibition is -22.2% in assay [1]; -46.1% in assay [2]; 0% in assay [3]; -5.6% in assay [4]; 17.9% in assay [5]; -42.8% in assay [6].

As to `COc1cc2c(cc1OC)C13CCN4CC5CCOC6CC(=O)N2C1C6C5CC43` (centres undefined), the growth inhibition in assay [1] was 8.6%; in assay [2], 6.35%; in assay [3], 21.6%; in assay [4] it was 10.2%; in assay [5], -7.5%; in assay [6], -72.3%.

As for `O=C(NC(c1ccccc1)(c1ccccc1)c1ccccc1)N(CCCl)CCCl`, the growth inhibition in assay [1] was 5.95%; in assay [2], 20.7%; in assay [3], 12.9%; in assay [4] it was 5.3%; in assay [5] it was 39.5%; in assay [6], -7.5%.

For `CCCCOC(=O)c1ccccc1C(=O)OCc1ccccc1`, the growth inhibition is -3.45% in assay [1]; -11.7% in assay [2]; -2.85% in assay [3]; -43.7% in assay [4]; 2.8% in assay [5]; -5.25% in assay [6].

`CCCCCCCNC(c1ccccc1)C(O)c1ccccc1` (centres undefined): the growth inhibition was 8.4% in assay [1]; 10.4% in assay [2]; 12.1% in assay [3]; -40.2% in assay [4]; 1.55% in assay [5]; -3.05% in assay [6].

With `CCOc1cc(OCC)c(OCC)cc1/C=C/[N+](=O)[O-]`, the growth inhibition in assay [1] was 90% (active); in assay [2], 92.7% (active); in assay [3], 93.7% (active); in assay [4], 77% (active); in assay [5], 89.5% (active); in assay [6], 95.2% (active).

For the molecule `C/C=C(/C)C(=O)O[C@H]1CC[C@@]2(C)[C@@H]3CC[C@H]4[C@]5(O)C[C@H](O)[C@@]6(O)[C@@H](CN7C[C@@H](C)CC[C@H]7[C@@]6(C)O)[C@]5(O)C[C@@]42O[C@@]13O`, the growth inhibition in assay [1] was 27.1%; in assay [2] it was -15.9%; in assay [3] it was 18%; in assay [4], 0.35%; in assay [5] it was 22.8%; in assay [6], 30.6%.
